# Results taken from ChEMBL document CHEMBL4808148, “HDAC6 screening dataset using tau-based substrate in an enzymatic assay yields selective inhibitors and activators” (2021).
# The whole screen tested about 5,600 compounds, of which about 150 (2.7%) showed an effect of 50% or more. This excerpt belongs to a sample that is enriched for strong results.
# What was measured:
# [1] = biological target: T1, Protein deacetylase HDAC6 (Homo sapiens) (UniProt Q9UBN7); settings: at 10 µM
# T1 sequence (whole entry): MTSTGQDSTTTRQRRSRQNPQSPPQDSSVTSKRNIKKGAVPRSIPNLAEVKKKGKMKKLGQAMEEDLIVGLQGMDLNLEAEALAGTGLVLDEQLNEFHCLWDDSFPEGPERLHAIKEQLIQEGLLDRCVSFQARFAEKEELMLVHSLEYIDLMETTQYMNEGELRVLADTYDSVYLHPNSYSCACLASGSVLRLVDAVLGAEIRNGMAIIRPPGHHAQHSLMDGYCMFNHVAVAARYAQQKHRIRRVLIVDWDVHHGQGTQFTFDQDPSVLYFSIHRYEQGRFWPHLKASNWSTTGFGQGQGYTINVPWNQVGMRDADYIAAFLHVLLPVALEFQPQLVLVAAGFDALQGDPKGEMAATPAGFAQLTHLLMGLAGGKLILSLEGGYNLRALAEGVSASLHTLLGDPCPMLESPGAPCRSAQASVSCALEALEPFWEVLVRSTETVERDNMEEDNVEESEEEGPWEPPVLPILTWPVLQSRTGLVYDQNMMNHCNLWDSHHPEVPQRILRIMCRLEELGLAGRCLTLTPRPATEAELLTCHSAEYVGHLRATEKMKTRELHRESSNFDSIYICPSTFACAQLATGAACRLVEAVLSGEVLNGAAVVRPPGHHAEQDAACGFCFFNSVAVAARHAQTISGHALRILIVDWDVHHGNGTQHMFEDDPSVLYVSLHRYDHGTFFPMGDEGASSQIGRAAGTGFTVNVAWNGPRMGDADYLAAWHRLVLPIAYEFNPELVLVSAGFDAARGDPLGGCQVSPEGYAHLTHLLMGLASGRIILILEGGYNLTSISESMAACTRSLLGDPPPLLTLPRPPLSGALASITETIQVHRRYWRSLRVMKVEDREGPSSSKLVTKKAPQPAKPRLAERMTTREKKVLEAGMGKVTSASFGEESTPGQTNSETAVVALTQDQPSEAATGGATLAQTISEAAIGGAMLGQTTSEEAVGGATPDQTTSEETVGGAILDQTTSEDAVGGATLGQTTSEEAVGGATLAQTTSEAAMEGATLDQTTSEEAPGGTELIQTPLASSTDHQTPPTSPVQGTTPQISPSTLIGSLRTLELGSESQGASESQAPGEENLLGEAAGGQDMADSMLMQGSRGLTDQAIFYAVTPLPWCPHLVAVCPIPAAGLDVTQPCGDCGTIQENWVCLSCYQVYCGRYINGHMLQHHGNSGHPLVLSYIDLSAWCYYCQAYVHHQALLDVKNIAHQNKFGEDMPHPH
# [2] = biological target: Protein deacetylase HDAC6 (Homo sapiens) (UniProt Q9UBN7); settings: at 10 µM; remark: listed apart in the source
Compound,inhibition [1],inhibition [2]
Cc1cc(OCC(=O)O)cc(C)c1Cc1ccc(O)c(C(C)C)c1,-5.84%,–
O=C(NCC1CN(c2ccc(N3CCOCC3=O)cc2)C(=O)O1)c1ccc(Cl)s1 (configuration not stated),2.41%,–
O=C(O)CCc1c(C(=O)O)[nH]c2cc(Cl)cc(Cl)c12,4%,–
O=C(Nc1ccc([N+](=O)[O-])cc1Cl)c1cc(Cl)ccc1O,97%,–
CNc1cc(OC)c(C(=O)N[C@@H]2CCN(Cc3ccccc3)[C@@H]2C)cc1Cl.CNc1cc(OC)c(C(=O)N[C@H]2CCN(Cc3ccccc3)[C@H]2C)cc1Cl,7.84%,–
Cc1ccc2c(N3CCN(CCc4cccc(N5CCNC5=O)c4)CC3)cccc2n1,-3.2%,–
COc1cc2c(NC3CCN(C)CC3)nc(N3CCCN(C)CC3)nc2cc1OCCOCCN(C)C,4.62%,–
Nc1ncc2c(n1)CC(c1ccco1)CC2=O (configuration not stated),10.6%,–
CCCCn1ccc(N2CCC(c3ccccc3)CC2)c(Cl)c1=O,42.8%,–
C=Cc1c(C)c2cc3nc(c(CC(=O)O)c4[nH]c(cc5nc(cc1[nH]2)C(C)=C5CC)c(C)c4C(=O)O)C(CCC(=O)O)C3C (configuration not stated),8.5%,–
Nc1ccc(-c2nc3ccc(-c4nc5ccc(N)cc5[nH]4)cc3[nH]2)cc1,0.97%,–
COc1ccc(Cl)cc1C(=O)NCCc1ccc(C(=O)O)cc1,-2.67%,–
Cc1cc(N2CCOCC2)ccc1Nc1nc(NC2CCCCC2)c2nc[nH]c2n1,-0.21%,–
COc1cc(C[C@@H](CO[C@@H]2O[C@H](CO)[C@@H](O)[C@H](O)[C@H]2O)[C@H](CO[C@@H]2O[C@H](CO)[C@@H](O)[C@H](O)[C@H]2O)Cc2ccc(O)c(OC)c2)ccc1O,-3.26%,–
O=S(=O)(O)CC(S)CS (configuration not stated),2.52%,–
N=C(N)NC(=N)Nc1cccc(Cl)c1,-4.52%,–
CNC(=O)c1c(C)oc2cc(Oc3ncnc4cc(OC)c(OC)cc34)ccc12,14.7%,–
Nc1n[nH]c2nnc(-c3c(-c4ccccc4)nn4ccccc34)cc12,1.45%,–
COc1cccc(N2CCN(C3=Nc4c(F)cccc4[C@H](CC(=O)O)N3c3cc(C(F)(F)F)ccc3OC)CC2)c1,-7.43%,–
Cc1cc(C)c(N(Cc2ccccc2)S(=O)(=O)c2ccc(OCCNC(=O)c3cc4ccccc4o3)cc2)c(C(=O)NO)c1,-0.11%,–
O=C(/C=C/c1ccc(O)c(O)c1)c1ccc(O)cc1O,99.2%,–
CCN1C(=O)CNc2ncc(-c3ccc(-c4nc[nH]n4)nc3C)nc21,0.29%,–
"hemin, CHEMBL5308479",–,13.1%
COc1ccc(/C=C/C(=O)O)cc1,-6.98%,–

Compound,inhibition [1],inhibition [2]
C/N=c1/nc(-c2ccccc2)n(-c2ccccc2)s1,69.9%,–
C[C@@H]1O[C@@]2(CS1)CN1CCC2CC1.C[C@H]1O[C@]2(CS1)CN1CCC2CC1,-5.94%,–
C#C[C@]1(OC(C)=O)CC[C@H]2[C@@H]3CCC4=C/C(=N/O)CC[C@@H]4[C@H]3CC[C@@]21CC,5.83%,–
O=C(Nc1cc2cc[nH]c2cn1)c1ccccc1,97.7%,–
Cc1ccccc1/N=N/c1ccc(/N=N/c2c(O)ccc3ccccc23)c(C)c1,0.88%,–
CC(C)(C)C(O)/C=C/c1ccc2c(c1)OCO2 (configuration not stated),8.28%,–
Cc1c(CN2CCN(C(=O)[C@H](C)O)CC2)sc2c(N3CCOCC3)nc(-c3cnc(N)nc3)nc12,-2.64%,–
O=C1c2ccccc2C(=O)C1c1ccccc1,0.29%,–
O=C1[C@@H]2[C@H]3CC[C@H](C3)[C@@H]2C(=O)N1CCCCN1CCN(c2ncccn2)CC1,6.98%,–
CN[C@@H](C)C(=O)N[C@H](C(=O)N1CCC[C@H]1C(=O)Nc1sc(-c2ncco2)nc1-c1ccccc1)C1CCCCC1,-6.76%,–
N[C@H](C(=O)O)c1ccc(O)c(C(=O)O)c1,-4.47%,–
CN(CCc1ccc(Cl)c(Cl)c1)CCN1CCCC1,3.41%,–
CC(=O)CC(=O)O,-2.94%,–
CC(C(=O)O)c1ccc2c(c1)CC(=O)c1ccccc1S2 (configuration not stated),-3.15%,–
CCCCCCCCCCCCCCCC(=O)NCCO,-0.28%,–
O=c1c(-c2ccc(O)cc2)coc2cc(O)cc(O)c12,57.9%,–
O=C(O)CCCCCCCCC(=O)O,0.43%,–
CCCCCCCCCCCCCCCC(=O)OC[C@H](COP(=O)([O-])OCC[N+](C)(C)C)OC(=O)CCCCCCCCCCCCCCC,-0.71%,–
O=C(N/N=C/c1ccccc1O)c1ccccc1O,77.3%,–
O=c1c2ccccc2oc2ccccc12,37.9%,–
O=C(O)Cc1nn(Cc2nc3cc(C(F)(F)F)ccc3s2)c(=O)c2ccccc12,-1.1%,–
CS(=O)(=O)N1CCN(Cc2cc3nc(-c4cccc5[nH]ncc45)nc(N4CCOCC4)c3s2)CC1,3.78%,–
O=C1NC(=O)/C(=C/c2ccc(-c3ccc(F)cc3O)o2)S1,87%,–
